In ChEMBL document CHEMBL1961873, “Compounds: GSK PKIS; Assays: Nanosyn kinase panel” (2012):

What was measured:
[1] = system: Epidermal growth factor receptor (Homo sapiens), P00533 [T790M]; conditions: at 1 µM
[2] = system: Epidermal growth factor receptor (Homo sapiens), P00533 [L858R,T790M]; conditions: at 0.1 µM
[3] = system: Epidermal growth factor receptor (Homo sapiens), P00533 [L858R,T790M]; conditions: at 1 µM
[4] = target: Ephrin type-A receptor 2 (Homo sapiens) (UniProt P29317); conditions: at 0.1 µM
[5] = target: Ephrin type-A receptor 2 (Homo sapiens) (UniProt P29317); conditions: at 1 µM
[6] = target: T1, Ephrin type-A receptor 3 (Homo sapiens) (UniProt P29320); conditions: at 0.1 µM
T1 sequence (whole entry): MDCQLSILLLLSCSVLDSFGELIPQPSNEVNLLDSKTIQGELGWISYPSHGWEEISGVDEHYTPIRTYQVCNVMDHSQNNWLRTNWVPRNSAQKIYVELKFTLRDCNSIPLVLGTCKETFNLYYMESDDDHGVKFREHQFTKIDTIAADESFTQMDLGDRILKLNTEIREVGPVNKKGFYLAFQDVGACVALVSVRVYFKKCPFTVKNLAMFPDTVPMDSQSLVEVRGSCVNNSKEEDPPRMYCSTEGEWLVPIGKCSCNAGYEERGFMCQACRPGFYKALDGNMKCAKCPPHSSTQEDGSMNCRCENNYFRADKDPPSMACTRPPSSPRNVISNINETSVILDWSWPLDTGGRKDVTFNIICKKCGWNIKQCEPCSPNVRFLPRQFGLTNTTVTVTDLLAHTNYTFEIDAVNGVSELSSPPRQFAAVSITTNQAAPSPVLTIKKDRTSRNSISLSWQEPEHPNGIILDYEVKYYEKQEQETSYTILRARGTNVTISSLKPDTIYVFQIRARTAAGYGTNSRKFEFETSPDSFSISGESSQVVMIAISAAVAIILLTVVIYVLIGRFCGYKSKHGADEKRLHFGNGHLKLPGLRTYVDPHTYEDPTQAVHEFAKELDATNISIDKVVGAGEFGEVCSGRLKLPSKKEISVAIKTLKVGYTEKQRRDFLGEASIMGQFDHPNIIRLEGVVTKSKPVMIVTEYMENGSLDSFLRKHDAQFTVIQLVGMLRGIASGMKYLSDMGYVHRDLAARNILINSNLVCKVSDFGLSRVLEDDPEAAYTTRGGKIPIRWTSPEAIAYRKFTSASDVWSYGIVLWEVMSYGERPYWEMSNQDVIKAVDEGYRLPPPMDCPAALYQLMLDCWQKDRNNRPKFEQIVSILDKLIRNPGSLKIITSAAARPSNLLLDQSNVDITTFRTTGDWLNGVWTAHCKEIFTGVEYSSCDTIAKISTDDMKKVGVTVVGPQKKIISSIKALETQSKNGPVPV

[7] = target: T1, Ephrin type-A receptor 3 (Homo sapiens); conditions: at 1 µM
[8] = target: Ephrin type-A receptor 4 (Homo sapiens) (UniProt P54764); conditions: at 0.1 µM
[9] = target: Ephrin type-A receptor 4 (Homo sapiens) (UniProt P54764); conditions: at 1 µM
[10] = target: T2, Ephrin type-B receptor 2 (Homo sapiens) (UniProt P29323); conditions: at 0.1 µM
T2 sequence (whole entry): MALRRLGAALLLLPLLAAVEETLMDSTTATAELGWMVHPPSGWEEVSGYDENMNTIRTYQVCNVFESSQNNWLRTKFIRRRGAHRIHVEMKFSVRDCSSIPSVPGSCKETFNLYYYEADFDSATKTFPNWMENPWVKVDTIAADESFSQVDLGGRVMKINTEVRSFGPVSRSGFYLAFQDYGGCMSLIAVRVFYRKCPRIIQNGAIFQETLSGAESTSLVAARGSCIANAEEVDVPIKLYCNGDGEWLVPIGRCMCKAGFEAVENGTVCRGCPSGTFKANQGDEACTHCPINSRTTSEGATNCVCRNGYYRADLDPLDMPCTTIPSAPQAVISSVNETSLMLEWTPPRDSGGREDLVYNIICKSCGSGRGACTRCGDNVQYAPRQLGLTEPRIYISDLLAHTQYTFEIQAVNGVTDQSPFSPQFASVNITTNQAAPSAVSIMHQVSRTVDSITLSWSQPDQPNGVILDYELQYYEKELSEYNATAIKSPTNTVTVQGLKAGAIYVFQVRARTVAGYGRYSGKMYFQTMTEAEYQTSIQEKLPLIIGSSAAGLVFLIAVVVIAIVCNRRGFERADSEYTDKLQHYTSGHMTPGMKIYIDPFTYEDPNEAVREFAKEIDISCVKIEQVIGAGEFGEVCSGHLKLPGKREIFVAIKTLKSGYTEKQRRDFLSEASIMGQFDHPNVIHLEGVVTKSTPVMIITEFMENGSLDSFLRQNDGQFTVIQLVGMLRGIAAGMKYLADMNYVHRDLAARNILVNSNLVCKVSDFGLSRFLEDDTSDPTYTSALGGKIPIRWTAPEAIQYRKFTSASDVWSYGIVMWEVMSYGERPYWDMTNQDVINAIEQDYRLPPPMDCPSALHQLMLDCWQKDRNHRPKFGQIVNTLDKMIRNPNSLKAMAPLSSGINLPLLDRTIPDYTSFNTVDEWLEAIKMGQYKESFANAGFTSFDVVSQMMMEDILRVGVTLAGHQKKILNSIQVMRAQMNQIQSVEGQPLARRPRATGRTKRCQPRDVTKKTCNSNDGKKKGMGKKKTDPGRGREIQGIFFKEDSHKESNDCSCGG

[11] = target: T2, Ephrin type-B receptor 2 (Homo sapiens); conditions: at 1 µM
[12] = target: T3, Ephrin type-B receptor 3 (Homo sapiens) (UniProt P54753); conditions: at 0.1 µM
T3 sequence (whole entry): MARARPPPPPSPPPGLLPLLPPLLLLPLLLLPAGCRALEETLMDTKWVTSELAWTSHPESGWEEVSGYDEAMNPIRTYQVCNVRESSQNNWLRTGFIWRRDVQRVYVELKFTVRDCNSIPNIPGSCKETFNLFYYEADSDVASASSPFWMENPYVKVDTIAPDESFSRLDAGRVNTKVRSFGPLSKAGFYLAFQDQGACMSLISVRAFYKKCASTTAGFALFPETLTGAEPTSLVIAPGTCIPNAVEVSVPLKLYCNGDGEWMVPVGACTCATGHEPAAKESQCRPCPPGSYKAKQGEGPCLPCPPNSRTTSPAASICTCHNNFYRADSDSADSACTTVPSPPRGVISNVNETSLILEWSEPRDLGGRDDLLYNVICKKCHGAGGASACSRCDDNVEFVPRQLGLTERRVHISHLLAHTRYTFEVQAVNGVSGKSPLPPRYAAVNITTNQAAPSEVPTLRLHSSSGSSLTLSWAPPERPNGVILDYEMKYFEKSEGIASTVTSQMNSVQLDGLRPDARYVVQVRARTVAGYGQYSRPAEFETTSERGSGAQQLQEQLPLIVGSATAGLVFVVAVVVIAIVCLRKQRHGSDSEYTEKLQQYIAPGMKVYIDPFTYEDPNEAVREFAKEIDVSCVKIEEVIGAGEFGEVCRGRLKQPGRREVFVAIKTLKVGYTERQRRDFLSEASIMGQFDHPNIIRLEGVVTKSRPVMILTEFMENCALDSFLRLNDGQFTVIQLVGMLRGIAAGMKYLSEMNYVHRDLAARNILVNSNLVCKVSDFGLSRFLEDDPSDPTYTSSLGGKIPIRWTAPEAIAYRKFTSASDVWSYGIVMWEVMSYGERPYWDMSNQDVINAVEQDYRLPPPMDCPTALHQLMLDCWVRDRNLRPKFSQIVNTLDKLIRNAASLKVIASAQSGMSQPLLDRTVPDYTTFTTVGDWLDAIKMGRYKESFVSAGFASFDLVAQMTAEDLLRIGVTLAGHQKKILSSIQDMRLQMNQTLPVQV

[13] = target: T3, Ephrin type-B receptor 3 (Homo sapiens); conditions: at 1 µM
[14] = target: T4, Ephrin type-B receptor 4 (Homo sapiens) (UniProt P54760); conditions: at 0.1 µM
T4 sequence (whole entry): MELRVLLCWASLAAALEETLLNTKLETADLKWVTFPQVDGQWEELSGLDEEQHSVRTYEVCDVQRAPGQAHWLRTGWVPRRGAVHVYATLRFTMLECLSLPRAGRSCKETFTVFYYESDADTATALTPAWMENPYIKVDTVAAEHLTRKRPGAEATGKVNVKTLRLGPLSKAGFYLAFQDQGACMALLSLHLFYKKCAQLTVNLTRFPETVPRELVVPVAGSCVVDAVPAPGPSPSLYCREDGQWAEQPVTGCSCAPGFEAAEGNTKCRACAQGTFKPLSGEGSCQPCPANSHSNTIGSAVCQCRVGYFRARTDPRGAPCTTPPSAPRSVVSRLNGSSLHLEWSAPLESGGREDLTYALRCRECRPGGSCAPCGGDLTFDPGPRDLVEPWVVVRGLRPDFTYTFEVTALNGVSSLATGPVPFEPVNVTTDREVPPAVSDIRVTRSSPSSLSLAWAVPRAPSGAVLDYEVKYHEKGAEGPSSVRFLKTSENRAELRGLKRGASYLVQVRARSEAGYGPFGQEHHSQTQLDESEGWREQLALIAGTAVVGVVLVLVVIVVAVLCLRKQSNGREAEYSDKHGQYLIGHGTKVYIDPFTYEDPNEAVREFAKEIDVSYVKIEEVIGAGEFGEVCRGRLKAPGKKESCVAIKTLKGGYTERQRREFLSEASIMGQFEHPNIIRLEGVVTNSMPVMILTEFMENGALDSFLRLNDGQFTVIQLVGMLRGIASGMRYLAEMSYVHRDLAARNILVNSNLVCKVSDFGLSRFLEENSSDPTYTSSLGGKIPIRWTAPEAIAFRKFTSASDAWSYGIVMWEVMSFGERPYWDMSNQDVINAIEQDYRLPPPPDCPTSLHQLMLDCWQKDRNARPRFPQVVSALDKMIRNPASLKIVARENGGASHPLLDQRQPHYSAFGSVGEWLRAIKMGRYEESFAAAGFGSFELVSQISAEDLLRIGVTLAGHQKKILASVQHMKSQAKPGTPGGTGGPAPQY

[15] = target: T4, Ephrin type-B receptor 4 (Homo sapiens); conditions: at 1 µM
[16] = target: Receptor tyrosine-protein kinase erbB-2 (Homo sapiens) (UniProt P04626); conditions: at 0.1 µM
[17] = target: Receptor tyrosine-protein kinase erbB-2 (Homo sapiens) (UniProt P04626); conditions: at 1 µM
[18] = target: Receptor tyrosine-protein kinase erbB-4 (Homo sapiens) (UniProt Q15303); conditions: at 0.1 µM
Chain of Receptor tyrosine-protein kinase erbB-4 (Homo sapiens) (Q15303 whole entry): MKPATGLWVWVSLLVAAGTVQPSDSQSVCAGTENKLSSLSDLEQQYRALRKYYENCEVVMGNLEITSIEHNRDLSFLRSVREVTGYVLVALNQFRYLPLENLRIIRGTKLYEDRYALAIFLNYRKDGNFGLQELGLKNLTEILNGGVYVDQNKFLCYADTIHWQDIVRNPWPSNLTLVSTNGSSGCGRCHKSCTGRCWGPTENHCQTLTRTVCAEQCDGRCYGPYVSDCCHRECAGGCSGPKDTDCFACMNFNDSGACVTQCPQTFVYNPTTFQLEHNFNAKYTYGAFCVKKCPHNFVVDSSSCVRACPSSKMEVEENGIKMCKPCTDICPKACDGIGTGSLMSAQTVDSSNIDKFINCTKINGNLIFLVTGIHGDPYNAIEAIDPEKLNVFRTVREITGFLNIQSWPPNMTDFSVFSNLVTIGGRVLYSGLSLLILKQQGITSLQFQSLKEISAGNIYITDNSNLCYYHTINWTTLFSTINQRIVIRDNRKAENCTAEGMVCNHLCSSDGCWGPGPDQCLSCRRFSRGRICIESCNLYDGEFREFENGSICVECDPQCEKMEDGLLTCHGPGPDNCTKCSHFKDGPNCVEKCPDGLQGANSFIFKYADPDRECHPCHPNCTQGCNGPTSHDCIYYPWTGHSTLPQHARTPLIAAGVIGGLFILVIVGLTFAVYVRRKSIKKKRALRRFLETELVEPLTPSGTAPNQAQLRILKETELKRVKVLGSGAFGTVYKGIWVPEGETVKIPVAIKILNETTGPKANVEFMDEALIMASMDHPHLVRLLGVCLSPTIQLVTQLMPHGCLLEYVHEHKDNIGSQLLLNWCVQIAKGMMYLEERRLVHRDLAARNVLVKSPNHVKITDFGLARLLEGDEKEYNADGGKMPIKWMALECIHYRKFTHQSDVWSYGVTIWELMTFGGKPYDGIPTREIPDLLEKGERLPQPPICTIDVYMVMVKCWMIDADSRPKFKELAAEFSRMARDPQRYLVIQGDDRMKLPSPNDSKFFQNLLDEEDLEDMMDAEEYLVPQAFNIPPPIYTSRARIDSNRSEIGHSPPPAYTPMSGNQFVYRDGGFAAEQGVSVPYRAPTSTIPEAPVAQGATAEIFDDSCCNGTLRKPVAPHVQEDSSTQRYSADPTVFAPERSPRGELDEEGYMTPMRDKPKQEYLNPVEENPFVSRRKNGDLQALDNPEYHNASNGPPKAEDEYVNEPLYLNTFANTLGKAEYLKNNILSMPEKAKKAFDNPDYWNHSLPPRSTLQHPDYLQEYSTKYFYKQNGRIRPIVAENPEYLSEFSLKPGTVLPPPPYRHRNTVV

[19] = target: Receptor tyrosine-protein kinase erbB-4 (Homo sapiens) (UniProt Q15303); conditions: at 1 µM
[20] = target: Tyrosine-protein kinase Fer (Homo sapiens) (UniProt P16591); conditions: at 0.1 µM;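 note: reported figures are averaged percent inhibition of FER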
Chain of Tyrosine-protein kinase Fer (Homo sapiens) (P16591 whole entry, looked up): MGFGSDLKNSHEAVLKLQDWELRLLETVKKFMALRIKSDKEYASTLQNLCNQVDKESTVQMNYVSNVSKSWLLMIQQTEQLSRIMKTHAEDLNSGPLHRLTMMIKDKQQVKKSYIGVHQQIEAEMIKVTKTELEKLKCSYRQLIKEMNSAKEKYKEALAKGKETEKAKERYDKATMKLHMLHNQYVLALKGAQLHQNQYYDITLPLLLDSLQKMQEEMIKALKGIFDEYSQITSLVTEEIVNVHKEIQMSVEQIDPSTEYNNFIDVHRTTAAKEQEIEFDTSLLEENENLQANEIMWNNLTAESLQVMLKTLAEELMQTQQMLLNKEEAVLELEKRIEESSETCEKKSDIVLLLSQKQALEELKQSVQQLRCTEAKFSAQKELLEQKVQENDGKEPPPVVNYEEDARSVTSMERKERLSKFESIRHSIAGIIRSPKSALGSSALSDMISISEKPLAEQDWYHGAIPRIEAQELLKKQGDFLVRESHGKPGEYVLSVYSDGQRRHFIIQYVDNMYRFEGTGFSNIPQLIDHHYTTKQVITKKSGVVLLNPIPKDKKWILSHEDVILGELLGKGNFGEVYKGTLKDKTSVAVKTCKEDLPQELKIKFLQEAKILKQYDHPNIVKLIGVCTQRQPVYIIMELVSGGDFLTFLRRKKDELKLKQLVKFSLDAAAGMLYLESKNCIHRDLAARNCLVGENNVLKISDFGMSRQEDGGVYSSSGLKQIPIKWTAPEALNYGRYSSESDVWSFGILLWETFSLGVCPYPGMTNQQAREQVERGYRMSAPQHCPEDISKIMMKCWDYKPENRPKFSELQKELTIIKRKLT

Chain of Epidermal growth factor receptor (Homo sapiens), P00533 [T790M] (P00533 whole entry T790M): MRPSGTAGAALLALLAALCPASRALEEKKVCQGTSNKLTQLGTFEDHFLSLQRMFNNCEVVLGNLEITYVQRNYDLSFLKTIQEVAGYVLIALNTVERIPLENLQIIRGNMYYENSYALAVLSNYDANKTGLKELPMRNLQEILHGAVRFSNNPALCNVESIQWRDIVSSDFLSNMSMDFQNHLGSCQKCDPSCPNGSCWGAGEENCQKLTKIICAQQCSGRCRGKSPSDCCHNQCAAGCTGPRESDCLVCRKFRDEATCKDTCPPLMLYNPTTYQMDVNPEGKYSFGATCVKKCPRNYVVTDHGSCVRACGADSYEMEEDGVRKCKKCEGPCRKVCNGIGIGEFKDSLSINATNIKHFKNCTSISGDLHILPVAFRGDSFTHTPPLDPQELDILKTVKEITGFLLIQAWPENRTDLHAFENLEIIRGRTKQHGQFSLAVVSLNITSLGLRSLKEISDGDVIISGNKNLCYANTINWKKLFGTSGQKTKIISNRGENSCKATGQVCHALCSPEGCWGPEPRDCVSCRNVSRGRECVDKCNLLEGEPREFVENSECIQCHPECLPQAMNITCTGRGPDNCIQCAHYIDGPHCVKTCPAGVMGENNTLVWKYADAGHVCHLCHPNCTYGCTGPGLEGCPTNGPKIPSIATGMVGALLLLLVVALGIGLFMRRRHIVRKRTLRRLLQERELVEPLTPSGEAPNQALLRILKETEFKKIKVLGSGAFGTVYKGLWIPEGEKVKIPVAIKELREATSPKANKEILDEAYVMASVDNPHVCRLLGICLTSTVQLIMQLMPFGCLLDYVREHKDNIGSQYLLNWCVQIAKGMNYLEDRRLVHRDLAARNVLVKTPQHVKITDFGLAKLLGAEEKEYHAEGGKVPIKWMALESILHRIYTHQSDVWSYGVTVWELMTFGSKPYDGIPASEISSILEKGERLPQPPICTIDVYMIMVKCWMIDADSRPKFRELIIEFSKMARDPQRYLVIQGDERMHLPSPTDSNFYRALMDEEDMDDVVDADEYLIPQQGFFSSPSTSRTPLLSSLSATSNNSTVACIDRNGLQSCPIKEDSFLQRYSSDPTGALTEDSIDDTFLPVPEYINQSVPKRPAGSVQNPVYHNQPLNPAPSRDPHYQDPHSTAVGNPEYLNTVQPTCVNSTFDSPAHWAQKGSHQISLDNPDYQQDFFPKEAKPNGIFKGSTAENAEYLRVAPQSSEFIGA
Chain of Epidermal growth factor receptor (Homo sapiens), P00533 [L858R,T790M] (P00533 whole entry T790M/L858R, looked up): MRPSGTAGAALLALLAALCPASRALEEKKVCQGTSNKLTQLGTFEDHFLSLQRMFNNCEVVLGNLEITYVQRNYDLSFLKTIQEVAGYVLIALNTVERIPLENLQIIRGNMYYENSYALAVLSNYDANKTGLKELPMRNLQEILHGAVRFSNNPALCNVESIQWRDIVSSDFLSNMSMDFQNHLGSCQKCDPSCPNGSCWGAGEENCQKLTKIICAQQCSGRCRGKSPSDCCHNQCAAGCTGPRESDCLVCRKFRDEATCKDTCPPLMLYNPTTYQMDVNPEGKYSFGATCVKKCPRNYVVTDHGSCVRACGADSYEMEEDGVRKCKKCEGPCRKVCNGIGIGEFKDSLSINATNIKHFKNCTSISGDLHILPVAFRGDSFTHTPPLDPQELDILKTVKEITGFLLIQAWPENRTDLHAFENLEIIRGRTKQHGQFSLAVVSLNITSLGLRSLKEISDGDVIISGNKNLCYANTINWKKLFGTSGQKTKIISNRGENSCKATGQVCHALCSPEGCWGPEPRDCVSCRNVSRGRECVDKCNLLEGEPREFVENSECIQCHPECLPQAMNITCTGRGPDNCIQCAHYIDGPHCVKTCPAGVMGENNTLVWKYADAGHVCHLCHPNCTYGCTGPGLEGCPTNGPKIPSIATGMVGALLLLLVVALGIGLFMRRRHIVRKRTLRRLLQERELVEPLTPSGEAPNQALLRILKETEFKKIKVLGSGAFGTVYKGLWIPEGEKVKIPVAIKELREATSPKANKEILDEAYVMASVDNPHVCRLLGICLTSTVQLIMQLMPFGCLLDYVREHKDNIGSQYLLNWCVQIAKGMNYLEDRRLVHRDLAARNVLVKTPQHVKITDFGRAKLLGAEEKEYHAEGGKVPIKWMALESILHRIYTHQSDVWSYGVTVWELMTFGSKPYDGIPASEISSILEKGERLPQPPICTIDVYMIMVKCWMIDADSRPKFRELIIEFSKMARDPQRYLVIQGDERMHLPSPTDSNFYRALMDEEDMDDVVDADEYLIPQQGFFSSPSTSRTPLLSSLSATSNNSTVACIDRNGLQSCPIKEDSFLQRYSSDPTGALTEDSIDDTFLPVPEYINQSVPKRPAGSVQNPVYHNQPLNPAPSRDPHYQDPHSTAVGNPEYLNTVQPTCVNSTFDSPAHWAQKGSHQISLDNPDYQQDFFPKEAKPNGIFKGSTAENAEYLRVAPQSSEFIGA

Compound	inhibition [1] [%]	inhibition [2] [%]	inhibition [3] [%]	inhibition [4] [%]	inhibition [5] [%]	inhibition [6] [%]	inhibition [7] [%]	inhibition [8] [%]	inhibition [9] [%]	inhibition [10] [%]	inhibition [11] [%]	inhibition [12] [%]	inhibition [13] [%]	inhibition [14] [%]	inhibition [15] [%]	inhibition [16] [%]	inhibition [17] [%]	inhibition [18] [%]	inhibition [19] [%]	inhibition [20] [%]
c1cnn2ncc(-c3ccnc(NCCCN4CCOCC4)n3)c2c1	1.66	-1.49	0.81	-0.74	-1.53	2.9	6.16	10	5.87	6.81	9.04	6.96	3.37	1.21	1.07	1.75	-0.02	8.02	8.49	0.82
Fc1cccc(COc2ccc(Nc3ncncc3C#Cc3ccccc3)cc2Cl)c1	3.85	3.98	5.02	4.2	0.3	4.46	4.68	9.27	13.1	8.04	11.3	4.96	3.65	1.3	2.18	3.69	4.08	9.32	19	2.19
Cn1c(-c2nonc2N)nc2cnccc21	0.67	-1.07	-0.94	1.97	1.07	6.89	4.47	7.88	4.19	4.59	3.92	3.54	4.62	2.84	2	4.78	3.42	14.9	17.3	3.92
